DT40 TDP1 CPT – qHTS for Inhibitors of human tyrosyl-DNA phosphodiesterase 1 (TDP1): qHTS in cells in presence of CPT; chicken DT40 Tdp1-/-;hTDP1 cells + 20 nM CPT, ATP luminescence, 48 h; Potency, µM (doses to about 46.2 µM), for inactives: at the top dose activity change, negative = growth inhibition, most hits filed as inhibitors; actives 12% (n = 420,000); AID 686979, 2013; also: potency is read from the fitted curve at half-maximal effect; nearly all actives have a fitted effect of over 55% in size
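Chicken DT40 Tdp1-/- cells complemented with human TDP1, 400 cells/well, exposed to compounds plus 20 nM camptothecin for at least 48 h at 37 C; viability read as ATP content by CellTiter-Glo luminescence.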
IL1B secr inh – qHTS for Inhibitors of Inflammasome Signaling: IL-1-beta AlphaLISA Primary Screen | THP-1 LPS/ATP IL-1B secretion, AlphaLISA, 16 h; hits give low values | activity change, % at 57.5 µM | actives 4.7% (n = 360,000) | AID 743279, 2014; in the data active = activity change below about -50%; inconclusive = mostly about -30% to -49%
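THP-1 cells pretreated 1 hr with compounds (up to 57.5 uM final), then stimulated with LPS (250 ng/mL final) plus ATP (1.25 mM final); secreted IL-1B measured by AlphaLISA after 16 hr, decreased signal indicating inhibition.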
VP16 counter – VP16 counterscreen qHTS for inhibitors of ROR gamma transcriptional activity | Drosophila S2 Gal4-VP16 UAS-luciferase, luminescence, 20 h | AID 2546, 2010 | actives 3.5% (n = 310,000) | Potency, µM (top dose mostly 53.6 µM), without a hit: top-dose activity, negative = inhibition, most hits filed as inhibitors;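 also: Gal4-VP16 expression switched on by copper sulfate through the metallothionein promoter; potency is read from the fitted curve at half-maximal effect; nearly all actives have a fitted effect of over 50% in size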
LDHA block – qHTS assay for inhibitors of human lactate dehydrogenase; L-lactate dehydrogenase A chain (Homo sapiens), P00338; purified LDHA, NADH/diaphorase-resazurin fluorescence; hits give low values; activity change, % (values are at about 110 or 230 µM); actives 0.15% (n = 480,000); in the data active = activity change below about -30%; inconclusive = mostly about -25% to -30%;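 also: plate controls were DMSO wells for no effect and wells without enzyme for full effect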
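Enzyme activity of human lactate dehydrogenase 5 (2 nM; 0.06 mM NADH, 0.2 mM pyruvate, 5 min, RT) is measured via a resazurin/diaphorase fluorescence readout of residual NADH.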
DT40 TDP1 no CPT – qHTS for Inhibitors of human tyrosyl-DNA phosphodiesterase 1 (TDP1): qHTS in cells in absence of CPT. DT40 Tdp1-/- hTDP1 cells, no CPT, ATP luminescence, 48 h. Potency, µM (doses to about 46.2 µM), for inactives: at the highest dose activity change, negative = growth inhibition, hits mostly inhibitors. actives 15% (n = 420,000). AID 686978, 2013; also: potency is read from the fitted curve at half-maximal effect; nearly all actives have a fitted effect of over 55% in size
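Chicken DT40 Tdp1-/- cells stably complemented with human TDP1 were seeded at 400 cells/well with DMSO in place of 20 nM camptothecin. After compound pinning, cells grew at least 48 hr at 37 °C; viability read by CellTiter-Glo luminescence.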
RORgamma inh – qHTS for inhibitors of ROR gamma transcriptional activity. Nuclear receptor ROR-gamma (Mus musculus), P51450. Drosophila S2 Gal4-RORgamma UAS-luciferase reporter, 20 h. Potency, µM (titrated, usually from 53.6 µM), for inactives: top-dose activity change, negative = inhibition, actives largely listed as inhibitors. actives 5.4% (n = 310,000). AID 2551, 2010; also: potency is read from the fitted curve at half-maximal effect; nearly all actives have a fitted effect of over 60% in size
Target sequence (P51450 whole entry, looked up, the tested form may be a part): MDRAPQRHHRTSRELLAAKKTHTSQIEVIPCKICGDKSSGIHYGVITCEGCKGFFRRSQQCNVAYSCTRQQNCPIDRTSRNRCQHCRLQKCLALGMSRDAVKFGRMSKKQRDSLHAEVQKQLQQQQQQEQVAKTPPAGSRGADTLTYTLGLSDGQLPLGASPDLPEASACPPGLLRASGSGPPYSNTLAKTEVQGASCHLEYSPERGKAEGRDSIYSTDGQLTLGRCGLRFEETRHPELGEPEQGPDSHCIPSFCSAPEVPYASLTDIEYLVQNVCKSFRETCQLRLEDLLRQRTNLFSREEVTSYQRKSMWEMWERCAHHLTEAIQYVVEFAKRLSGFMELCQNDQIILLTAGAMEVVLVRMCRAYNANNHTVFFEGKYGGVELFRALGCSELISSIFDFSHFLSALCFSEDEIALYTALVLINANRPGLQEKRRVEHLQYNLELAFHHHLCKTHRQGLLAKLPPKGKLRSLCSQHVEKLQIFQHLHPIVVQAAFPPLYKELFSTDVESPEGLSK
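Drosophila Schneider cells stably carrying a metallothionein-driven Gal4 DBD–ROR gamma fusion and a UAS-Photinus luciferase reporter were exposed to compound for 1 hr, then induced with copper sulfate (700 uM final) for 20 hr at ambient temperature before luminescence reading.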
Numbers without * were called inactive; ? = inconclusive; nt = no result shown; ! = not active in a repeat; [ ] = remark or other dose. Rows were chosen to be rich in hits. Some 18% of all compounds tested hit in one or more screens of this group. Unless noted, calls follow the shape of the dose curve; as a rule, active = well fitted curve in the direction sought with a large enough effect; inconclusive = small, poorly fitted or top-dose-only effect, or another doubt; inactive = no such curve, though single readings can be large; an effect the other way counts as inactive or inconclusive. Unless noted, % is scaled to controls: 0 for no effect and ±100 for the full control effect.

SMILES | DT40 TDP1 CPT | IL1B secr inh | VP16 counter | LDHA block | DT40 TDP1 no CPT | RORgamma inh
CCOC(=O)c1ccc(C(=O)OCC)c(NC(=S)Nc2ccc([N+](=O)[O-])cc2OC)c1 | -5% | 25 | 2.8µM* | -3 | ? | 2.2µM*
Clc1ccc2c(N/N=C/c3ccc(Br)cc3)ccnc2c1 | ? | -98* | 7.1µM* | -10 | ? | 6.3µM*
N#Cc1c(-c2ccc(Cl)cc2)c(-c2ccc(Cl)cc2)nn(CCOC(=O)CCC(=O)O)c1=O | 10µM* | 13 | nt | 0 | ? | nt
O=C(Cn1ncc2c(=O)oc3ccccc3c21)NCc1ccc(Cl)cc1 | -1% | nt | nt | 3 | -6% | nt
Cc1ccc(-c2cnc(NCc3c(F)cccc3Cl)n2C)cc1 | 15µM* | nt | nt | -11 | 23µM* | nt
Cc1cc(C(=O)CSc2nc3ccccc3[nH]2)c(C)n1CC1CCCO1 (stereo unspecified) | 7.3µM* | -7 | ? | -6 | 5.2µM* | ?
CCCN(C(=O)CCn1cnc2onc(-c3ccc(F)cc3)c2c1=O)c1ccccc1C | 18µM* | nt | nt | 0 | 16µM* | nt
Fc1ccc(Cn2c(-c3cccc(Br)c3)nc3ccccc32)cc1 | ? | nt | nt | 2 | 18µM* | nt
COc1ccccc1CCNC(=O)c1cc2c(=O)n3cccc(C)c3nc2n1C | -26% | nt | nt | -17 | -27% | nt
Cc1ccc2onc(CC(=O)N3CCN(c4cc(Cl)ccc4C)CC3)c2c1 | ? | nt | nt | 1 | 16µM* | nt
Cc1csc2nc(COc3ccc(F)cc3F)cc(=O)n12 | nt | nt | nt | 0 | nt | nt
CN(c1ccccc1)S(=O)(=O)c1ccc(Cl)c(C(=O)NCc2ccco2)c1 | ? | 19 | nt | 0 | ? | nt
CCCc1sc(C(=O)Nc2ccccc2O)cc1CC | nt | nt | nt | 4 | nt | nt
CN1CCN(C(C(=O)O)c2cn(CC(=O)O)c3cc(Cl)ccc23)CC1 (stereo unspecified) | nt | nt | nt | -1 | nt | nt
CCn1c(=NC(=O)CSC(C)=O)sc2ccccc21 | 21µM* | -16 | -3% | -1 | ? | -33%
O=C(c1cnc(N2CCOCC2)c2ccccc12)N1CCN(c2ccccc2F)CC1 | ? | nt | nt | -9 | ? | nt
Cc1ccc(C(c2sc3nc(-c4ccco4)nn3c2O)N2CCC(O)CC2)cc1 (stereo unspecified) | nt | nt | nt | 3 | nt | nt
CC(C)CNC(=S)NC1CC2CCCC(C1)N2Cc1cccs1 (stereo unspecified) | ? | -18 | -28% | -9 | ? | 11µM*
Cc1ccc(CNC(=O)c2cc(-c3ccc(C)cc3)nc3n[nH]c(-c4cccc([N+](=O)[O-])c4)c23)cc1 | 12µM* | nt | nt | -1 | ? | nt
COC(=O)c1[nH]c2ccc(F)cc2c1NC(=O)CCN1CCN(Cc2ccc3c(c2)OCO3)CC1 | 16µM* | -1 | -2% | -1 | 21µM* | 0%[10 µM]
CCc1ccc(-n2nc3cc(C)c(NC(=O)c4ccccc4C)cc3n2)cc1 | ? | nt | nt | 1 | 8.2µM* | nt
Cc1nn(-c2ncccn2)c2c1C(c1cccc(OCC(C)C)c1)CC(=O)N2 (stereo unspecified) | nt | nt | nt | 1 | nt | nt
COc1ccc(-c2cc(C(F)F)n3ncc(C(=O)Nc4c(C)n(C)n(-c5ccccc5)c4=O)c3n2)cc1 | ? | 1 | 4% | -13 | 12µM* | 1%
Cc1ccc(Nc2cc(C)nc3c(C)cccc23)cc1 | ? | -88* | 0% | -2 | ? | -21%
CN(C)C1(CNC(=O)c2ccccc2-c2ncc(-c3ccccc3)o2)CCCCC1 | nt | nt | nt | 4 | nt | nt
SMILES | DT40 TDP1 CPT | IL1B secr inh | VP16 counter | LDHA block | DT40 TDP1 no CPT | RORgamma inh
COc1ccc(C=C(c2nc3ccccc3s2)c2nc3ccccc3s2)cc1O | ? | -98* | 1% | 0 | 21µM* | 19%
Cc1ccc(OCC(=O)Nc2ccc(N3CCN(S(C)(=O)=O)CC3)cc2)cc1C | -1% | -4 | 1% | -7 | 6% | 2%
COc1ccc(Cl)cc1NC(=O)CSc1cn(CC(=O)N2CCCCCC2)c2ccccc12 | 13µM* | nt | nt | -11 | 12µM* | nt
O=C(CSc1nc2ccccc2nc1N1CCCC1)N1CCN(c2ccc(Cl)cc2)CC1 | nt | nt | nt | -4 | nt | nt
CCOC(=O)N1CCN(c2nc(=S)n(-c3ccccc3)c(C)c2C(C)=O)CC1 | 2% | 7 | -1% | 3 | ? | 1%
O=C(COC(=O)/C=C/c1ccc(F)cc1)Nc1cccc(S(=O)(=O)N2CCCC2)c1 | ? | 3 | -9% | -2 | ? | 22%
O=C(NCCc1ccccc1)c1ccc2nc(N3CCCCC3)sc2c1 | -11% | nt | nt | 1 | ? | nt
O=C(C[C@@H]1C/C=C\C[C@H](Cc2ccc(F)cc2)C(=O)OC[C@@H]2CCCN2C1=O)N[C@H](CO)Cc1ccccc1 | 18µM* | -1 | nt | -10 | 16µM* | nt
CCc1ccc2nc(-c3ccc(C)o3)cc(C(=O)O)c2c1 | nt | nt | nt | -23 | nt | nt
CCCc1nc2ccccc2c(C(=O)OCC(=O)NCC(C)C)c1CC | nt | nt | nt | 0 | nt | nt
COc1ccccc1OCCCn1cc(C#N)c2ccccc21 | -22% | -20 | ? | -3 | ? | ?
COc1ccc(OC)c(NC(=O)Nc2nc(C(N)c3ccccc3Cl)cs2)c1 (stereo unspecified) | ? | -51* | nt | -4 | ? | nt
COc1ccc(-c2csc(NC(=O)CSCC(=O)Nc3cc(C)on3)n2)cc1OC | ? | 48 | nt | -3 | ? | nt
c1ccc(C[C@H]2CN=C(Nc3ccccc3)N2CC2CCCC2)cc1 | 10µM* | -70* | nt | -5 | 12µM* | nt
Fc1ccc(-n2cc(-c3ccccc3)c3c(=S)nc[nH]c32)cc1 | ? | 26 | 1µM* | 3 | ? | 1.3µM*
COc1ccc(-c2ccnc3nc(N4CCOCC4)nn23)cc1 | -9% | -10 | -3% | -2 | -11% | 22%
O=C(Nc1ccncc1)c1ccc(COc2ccccc2Cl)cc1 | nt | nt | nt | 12 | nt | nt
CCOC(=O)c1ccc2c(c1)nc(SCC(=O)N1CCOCC1)n2CC | 12% | -11 | -5% | -3 | -20% | 10%
Cn1c(/C=C/c2cccc([N+](=O)[O-])c2)nc2ccccc2c1=O | -25% | -14 | 2% | -9 | 1% | 3%

Screening data (PubChem BioAssay)
